Source: the supplement of paper PMC10849652
The full data set covers some 8,800 targets. This sample favours those with a hit. About 0.5% of all pairs of compound and target were hits. Unmarked numbers belong to inactive results.

compound: Cc1sc2c(c1C)C(c1ccc(Cl)cc1)=N[C@@H](CC(=O)OC(C)(C)C)c1nnc(C)n1-2; assay: log2 fold change, soluble protein after heating vs DMSO (PISA); higher = thermal stabilisation; K562 lysate, 10 uM; active = over 0.2 and 3.5 SD of the protein, either way, in both replicates (recomputed)
Summary of the method: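 Thermal stability, expressed as log-two fold change relative to solvent controls, is given from duplicates. Crude K562 extract in PBS pH 7.4 with 1 mM MgCl2, at 1 mg/mL protein, was treated with 10 μM compound for 30 min and heated in aliquots for 3 min across 48°C-58°C. After pooling, adjustment to 0.5% NP-40 at 4°C and centrifugation at 21,000xg for 90 min, supernatant protein was measured by TMTpro 16plex LC-MS/MS with channel sums equalised.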

UniProt P35916, sequence (P35916 whole entry, looked up): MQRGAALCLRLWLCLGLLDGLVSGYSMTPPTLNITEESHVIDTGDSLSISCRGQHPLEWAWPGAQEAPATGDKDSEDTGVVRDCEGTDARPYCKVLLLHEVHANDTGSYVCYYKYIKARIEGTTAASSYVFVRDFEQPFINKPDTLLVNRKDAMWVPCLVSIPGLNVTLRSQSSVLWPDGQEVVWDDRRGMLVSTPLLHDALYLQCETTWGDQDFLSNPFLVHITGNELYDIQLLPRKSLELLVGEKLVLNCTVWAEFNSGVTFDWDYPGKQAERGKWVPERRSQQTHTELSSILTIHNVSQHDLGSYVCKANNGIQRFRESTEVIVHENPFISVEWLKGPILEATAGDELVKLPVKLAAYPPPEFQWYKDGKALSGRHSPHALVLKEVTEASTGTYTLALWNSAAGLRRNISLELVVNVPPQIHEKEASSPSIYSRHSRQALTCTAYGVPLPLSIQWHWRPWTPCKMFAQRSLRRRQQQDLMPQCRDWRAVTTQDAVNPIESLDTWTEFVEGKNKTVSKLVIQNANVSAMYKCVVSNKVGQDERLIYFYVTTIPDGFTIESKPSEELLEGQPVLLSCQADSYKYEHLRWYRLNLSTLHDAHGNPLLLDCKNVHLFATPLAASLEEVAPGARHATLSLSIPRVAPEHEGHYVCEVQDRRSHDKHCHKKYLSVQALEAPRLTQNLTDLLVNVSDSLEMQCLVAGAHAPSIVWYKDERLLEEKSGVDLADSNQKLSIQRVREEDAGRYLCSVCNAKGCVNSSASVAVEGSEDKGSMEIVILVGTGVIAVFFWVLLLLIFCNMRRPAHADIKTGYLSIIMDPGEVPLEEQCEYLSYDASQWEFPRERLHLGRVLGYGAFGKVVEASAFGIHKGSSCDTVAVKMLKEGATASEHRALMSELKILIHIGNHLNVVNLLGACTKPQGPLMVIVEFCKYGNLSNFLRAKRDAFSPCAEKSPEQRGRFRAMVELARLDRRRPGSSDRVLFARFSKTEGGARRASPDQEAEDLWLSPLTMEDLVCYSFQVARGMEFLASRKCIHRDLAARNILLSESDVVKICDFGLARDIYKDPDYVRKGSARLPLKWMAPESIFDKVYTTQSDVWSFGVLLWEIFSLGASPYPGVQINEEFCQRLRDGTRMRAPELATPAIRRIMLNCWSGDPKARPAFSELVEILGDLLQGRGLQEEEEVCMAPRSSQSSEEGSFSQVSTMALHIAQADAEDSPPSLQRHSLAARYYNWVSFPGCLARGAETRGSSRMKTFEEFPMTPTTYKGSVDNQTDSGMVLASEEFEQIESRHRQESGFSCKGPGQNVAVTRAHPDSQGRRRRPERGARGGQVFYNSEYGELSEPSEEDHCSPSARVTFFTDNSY
UniProt Q96PY5, sequence (Q96PY5 whole entry, looked up): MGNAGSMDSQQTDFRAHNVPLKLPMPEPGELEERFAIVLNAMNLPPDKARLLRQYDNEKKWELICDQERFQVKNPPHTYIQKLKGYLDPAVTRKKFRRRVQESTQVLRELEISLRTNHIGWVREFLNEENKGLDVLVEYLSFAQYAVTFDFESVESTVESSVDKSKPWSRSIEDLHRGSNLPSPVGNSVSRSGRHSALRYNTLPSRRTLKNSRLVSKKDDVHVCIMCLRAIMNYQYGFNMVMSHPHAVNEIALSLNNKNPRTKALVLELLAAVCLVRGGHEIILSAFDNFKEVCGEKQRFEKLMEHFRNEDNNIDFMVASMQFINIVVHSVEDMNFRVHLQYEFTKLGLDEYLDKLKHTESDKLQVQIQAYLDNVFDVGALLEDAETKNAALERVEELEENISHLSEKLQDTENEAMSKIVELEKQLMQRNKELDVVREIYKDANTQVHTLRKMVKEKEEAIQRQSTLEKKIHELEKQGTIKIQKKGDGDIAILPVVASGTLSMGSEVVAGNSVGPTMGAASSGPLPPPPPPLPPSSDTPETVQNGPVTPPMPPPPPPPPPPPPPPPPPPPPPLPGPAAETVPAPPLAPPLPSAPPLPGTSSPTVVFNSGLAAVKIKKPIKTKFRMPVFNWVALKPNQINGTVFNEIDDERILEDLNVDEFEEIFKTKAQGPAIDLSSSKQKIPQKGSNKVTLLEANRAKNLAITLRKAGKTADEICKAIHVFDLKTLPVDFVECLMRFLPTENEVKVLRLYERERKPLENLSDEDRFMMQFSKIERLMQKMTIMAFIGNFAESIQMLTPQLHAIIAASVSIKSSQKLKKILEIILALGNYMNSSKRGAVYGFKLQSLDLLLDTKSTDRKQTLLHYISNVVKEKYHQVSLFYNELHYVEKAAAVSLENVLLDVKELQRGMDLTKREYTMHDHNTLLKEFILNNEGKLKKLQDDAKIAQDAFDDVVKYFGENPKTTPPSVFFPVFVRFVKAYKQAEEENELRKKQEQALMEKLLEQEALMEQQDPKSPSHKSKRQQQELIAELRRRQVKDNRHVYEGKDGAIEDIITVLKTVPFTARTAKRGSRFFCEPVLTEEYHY
UniProt P58012, sequence (P58012 whole entry, looked up): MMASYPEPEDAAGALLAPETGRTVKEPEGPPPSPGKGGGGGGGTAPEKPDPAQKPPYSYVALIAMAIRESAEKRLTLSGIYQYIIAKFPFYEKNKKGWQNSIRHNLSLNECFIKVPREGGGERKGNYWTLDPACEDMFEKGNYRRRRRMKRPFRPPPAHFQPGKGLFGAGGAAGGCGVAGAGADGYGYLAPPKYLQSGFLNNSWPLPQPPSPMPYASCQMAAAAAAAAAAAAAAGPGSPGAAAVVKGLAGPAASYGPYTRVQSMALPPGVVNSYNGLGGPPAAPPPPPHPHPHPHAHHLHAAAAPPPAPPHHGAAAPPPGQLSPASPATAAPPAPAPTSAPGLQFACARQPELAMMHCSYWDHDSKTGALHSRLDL
UniProt Q8N5C7, sequence (Q8N5C7 whole entry, looked up): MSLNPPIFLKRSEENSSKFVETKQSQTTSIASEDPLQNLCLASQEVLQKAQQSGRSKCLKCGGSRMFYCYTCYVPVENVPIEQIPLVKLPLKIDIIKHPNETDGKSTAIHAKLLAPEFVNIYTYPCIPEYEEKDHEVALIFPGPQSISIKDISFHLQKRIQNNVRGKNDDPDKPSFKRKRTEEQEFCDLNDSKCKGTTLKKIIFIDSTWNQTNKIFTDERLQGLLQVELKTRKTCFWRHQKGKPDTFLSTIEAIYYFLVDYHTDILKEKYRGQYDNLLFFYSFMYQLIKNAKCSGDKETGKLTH
UniProt Q9P0K8, sequence (Q9P0K8 whole entry, looked up): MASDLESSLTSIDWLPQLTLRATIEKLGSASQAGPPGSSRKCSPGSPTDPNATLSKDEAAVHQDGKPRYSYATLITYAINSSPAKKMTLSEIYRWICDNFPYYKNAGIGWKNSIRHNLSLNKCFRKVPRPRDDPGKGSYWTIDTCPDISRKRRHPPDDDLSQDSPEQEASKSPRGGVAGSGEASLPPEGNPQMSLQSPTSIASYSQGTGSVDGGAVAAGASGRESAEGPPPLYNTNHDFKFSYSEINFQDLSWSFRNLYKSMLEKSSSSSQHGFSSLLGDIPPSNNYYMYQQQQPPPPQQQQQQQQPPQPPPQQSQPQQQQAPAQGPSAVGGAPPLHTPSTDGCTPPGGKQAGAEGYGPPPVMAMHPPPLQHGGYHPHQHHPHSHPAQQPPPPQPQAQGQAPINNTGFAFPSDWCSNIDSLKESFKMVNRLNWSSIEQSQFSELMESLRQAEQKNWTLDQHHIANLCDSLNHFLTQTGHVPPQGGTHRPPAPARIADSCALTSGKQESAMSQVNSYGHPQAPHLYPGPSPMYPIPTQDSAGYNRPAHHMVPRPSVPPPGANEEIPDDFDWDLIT
UniProt Q08426, sequence (Q08426 whole entry, looked up): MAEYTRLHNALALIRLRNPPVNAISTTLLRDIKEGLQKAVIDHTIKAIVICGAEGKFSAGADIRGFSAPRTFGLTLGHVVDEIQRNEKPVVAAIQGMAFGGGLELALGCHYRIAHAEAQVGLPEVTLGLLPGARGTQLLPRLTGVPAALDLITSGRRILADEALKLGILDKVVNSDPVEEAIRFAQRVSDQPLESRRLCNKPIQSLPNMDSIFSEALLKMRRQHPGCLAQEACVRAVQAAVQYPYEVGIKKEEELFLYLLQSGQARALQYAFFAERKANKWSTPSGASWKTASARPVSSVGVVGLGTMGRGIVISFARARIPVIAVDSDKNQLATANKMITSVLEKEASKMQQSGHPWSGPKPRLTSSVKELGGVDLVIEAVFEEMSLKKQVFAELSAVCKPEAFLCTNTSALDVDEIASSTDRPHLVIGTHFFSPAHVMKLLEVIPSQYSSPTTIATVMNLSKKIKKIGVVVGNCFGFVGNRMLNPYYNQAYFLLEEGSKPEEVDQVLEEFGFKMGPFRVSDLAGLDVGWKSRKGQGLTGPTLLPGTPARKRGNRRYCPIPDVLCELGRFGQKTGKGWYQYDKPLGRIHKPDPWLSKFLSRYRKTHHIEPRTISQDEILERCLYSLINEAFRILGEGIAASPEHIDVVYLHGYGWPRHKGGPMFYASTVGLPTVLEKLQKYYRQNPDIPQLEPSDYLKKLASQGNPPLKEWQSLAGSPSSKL
UniProt P11413, sequence (P11413 whole entry, looked up): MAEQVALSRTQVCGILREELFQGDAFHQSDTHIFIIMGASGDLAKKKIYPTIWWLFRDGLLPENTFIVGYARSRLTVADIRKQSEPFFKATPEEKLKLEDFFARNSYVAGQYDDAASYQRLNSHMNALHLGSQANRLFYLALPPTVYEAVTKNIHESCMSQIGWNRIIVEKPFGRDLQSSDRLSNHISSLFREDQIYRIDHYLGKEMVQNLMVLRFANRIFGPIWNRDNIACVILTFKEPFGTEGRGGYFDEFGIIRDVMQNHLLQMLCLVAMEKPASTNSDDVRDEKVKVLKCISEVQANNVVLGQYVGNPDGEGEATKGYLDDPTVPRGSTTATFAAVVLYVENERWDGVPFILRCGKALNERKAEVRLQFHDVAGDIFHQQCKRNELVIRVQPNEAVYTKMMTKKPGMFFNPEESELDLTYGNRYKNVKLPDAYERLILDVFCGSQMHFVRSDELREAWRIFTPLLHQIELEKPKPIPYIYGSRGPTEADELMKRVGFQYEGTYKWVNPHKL

Target | log2 fold change
GBA2 (UniProt Q9HCG7) | -0.094
FMNL2 isoform 3 (UniProt Q96PY5) | 0.089
EHHADH (UniProt Q08426) | -0.086
EID1 (UniProt Q9Y6B2) | 0.024
ELAVL4 (UniProt P26378) | -0.079
FOXJ2 (UniProt Q9P0K8) | 0.015
FAM111A (UniProt Q96PZ2) | -0.097
EPS8L2 (UniProt Q9H6S3) | 0.008
DTWD1 (UniProt Q8N5C7) | 0.039
ERG28 (UniProt Q9UKR5) | -0.08
ERCC4 (UniProt Q92889) | -0.008
EIF2AK3 (UniProt Q9NZJ5) | 0.025
GABPB1 (UniProt Q06547) | -0.001
FOXL2 (UniProt P58012) | 0.166
EIF2AK1 (UniProt Q9BQI3) | -0.022
GDE1 (UniProt Q9NZC3) | -0.067
GC isoform 3 (UniProt P02774) | -0.138
FAM76B (UniProt Q5HYJ3) | 0.038
GAMT (UniProt Q14353) | 0.114
FLT4 (UniProt P35916) | 0.098
G6PD isoform 2 (UniProt P11413) | 0.053
